# Legend:
# Assay in all cases: PBM binding z-score (relative to random genomic background probes); higher = stronger binding; sequences stand for … in GC…GCGATTGACAGCGTAGAATGAAGG
# [1] = tested on: PPARg:RXRa DBDmut IVT, anti-RXR (DBD mutation: RXRa K156A/R161A, NR concentration 270 nM, RXRa partner concentration 90 nM)
# Procedure, shortened: (§1)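 Ligand-free nuclear receptor dimers were bound for 1 h to custom Agilent 4×180K protein-binding microarrays. Detection used antibodies against each partner (one per run). Binding z-scores rest on regression-normalized fluorescence, with random background probes as the reference.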
# [2] = tested on: PPARg:RXRa IVT, anti-PPARg (NR concentration 270 nM, RXRa partner concentration 90 nM)
# Procedure, shortened: as §1
# [3] = tested on: PPARg DBDmut:RXRa IVT, anti-PPARg (DBD mutation: PPARg1 K132A/R137A, NR concentration 270 nM, RXRa partner concentration 90 nM)
# Procedure, shortened: as §1
# [4] = tested on: PPARg DBDmut IVT, anti-PPARg (DBD mutation: PPARg1 K132A/R137A, NR concentration 270 nM)
# Procedure, shortened: as §1
# [5] = tested on: PPARg homodimer (NR concentration 180 nM)
# Procedure, shortened: as §1
# [6] = tested on: PXR:RXRa (NR concentration 270 nM, RXRa partner concentration 90 nM)
# Procedure, shortened: as §1
# [7] = tested on: PXR homodimer (NR concentration 270 nM)
# Procedure, shortened: as §1
# [8] = tested on: RARa:RXR (NR concentration 270 nM, RXRa partner concentration 90 nM)
# Procedure, shortened: as §1
# [9] = tested on: RARa homodimer (NR concentration 270 nM)
# Procedure, shortened: as §1
# [10] = tested on: RARb:RXRa (NR concentration 270 nM, RXRa partner concentration 90 nM)
# Procedure, shortened: as §1
# [11] = tested on: RARb homodimer (NR concentration 270 nM)
# Procedure, shortened: as §1
# [12] = tested on: RARg:RXRa (NR concentration 270 nM, RXRa partner concentration 90 nM)
# Procedure, shortened: as §1
# [13] = tested on: RARg homodimer (NR concentration 270 nM)
# Procedure, shortened: as §1
# [14] = tested on: RXRa DBDmut IVT, anti-RXR (DBD mutation: RXRa K156A/R161A, NR concentration 90 nM)
# Procedure, shortened: as §1
# [15] = tested on: RXRa homodimer (NR concentration 180 nM)
# Procedure, shortened: as §1
# [16] = tested on: THRa:RXRa (NR concentration 90 nM, RXRa partner concentration 90 nM)
# Procedure, shortened: as §1
# [17] = tested on: THRa homodimer (NR concentration 90 nM)
# Procedure, shortened: as §1
# [18] = tested on: VDR:RXRa (NR concentration 270 nM, RXRa partner concentration 90 nM)
# Procedure, shortened: as §1
# [19] = tested on: VDR homodimer (NR concentration 270 nM)
# Procedure, shortened: as §1
Sequence,PBM binding z-score [1],PBM binding z-score [2],PBM binding z-score [3],PBM binding z-score [4],PBM binding z-score [5],PBM binding z-score [6],PBM binding z-score [7],PBM binding z-score [8],PBM binding z-score [9],PBM binding z-score [10],PBM binding z-score [11],PBM binding z-score [12],PBM binding z-score [13],PBM binding z-score [14],PBM binding z-score [15],PBM binding z-score [16],PBM binding z-score [17],PBM binding z-score [18],PBM binding z-score [19]
CCTTACGGGTCAATGACAGGTTATAGCATTTGGA,2.52,2.91,0.126,0.222,4.22,3.44,0.512,4.2,0.757,3.97,3.12,5.64,4.22,1.9,4.58,2.59,-0.0254,3.29,1.18
CGTCCTAGGTCAGAGAGGTCAGTGAATGCCGAGT,2.86,3.03,-0.901,-1.15,5.14,4.85,8.52,4.68,2.45,4.4,4.71,5.31,5.94,1.92,4.49,3.77,1.92,6.8,3.9
CAAACTAGGACACAGAGGTCAAAGTCCGTGCGTA,6.49,6.69,3.32,2.78,5.68,6.16,7.13,6.38,1.48,4.28,4.68,5.54,5.17,2.31,6.42,4.36,2.5,5.69,5.25
CATACAGGATCAGCTAGGCCAGAGTAGGGACGGC,-0.103,-0.208,0.289,0.351,0.422,-0.609,-0.0917,-0.441,0.241,-0.093,-0.0161,-0.112,0.213,-0.652,-0.0715,-0.122,0.03,-0.514,0.0286
TATATTAGTTGATTAGGGCAACCGAAACAGCGGA,0.409,2.01,2.25,1.83,1.16,0.636,0.89,0.181,2.13,1.16,0.779,0.789,1.19,0.252,0.43,0.944,0.495,0.452,0.982
TCATATAGGTAAAAGGTGAAAGACGGTGTGGTAA,5.58,5.42,1.69,1.75,3.5,1.66,0.734,3.13,1.65,1.91,1.74,2.01,0.857,1.7,3.05,1.55,0.208,1.57,0.152
TCTTATAGGTAATACAGGTGAAAGTCGGCATCTA,4.02,3.44,1.76,1.72,1.19,0.981,0.463,1.37,1.47,0.816,0.728,0.769,0.709,1.75,1.18,1.09,0.611,1.36,0.529
CGAACGAGGGCTTGAGTTGATAGCAAATGCCGAT,0.359,-0.447,-0.831,-1.02,-0.915,-0.245,-0.409,-0.285,-0.522,-0.252,-0.757,-0.238,-0.288,0.344,-0.152,-0.359,-0.618,-0.282,-0.163
AATACCGGGTCACTAGGCCAGAGTAGGTACGAAT,4.09,6.04,0.988,0.334,1.7,2.32,-0.108,3.37,0.616,3.47,2.74,4.17,3.95,1.2,4.15,3.08,0.928,3.03,1.22
CCTACTGGGCCAAATAGGTCATTGATGCCGATAA,4.31,4.63,0.236,-0.456,1.27,1.88,0.588,2.32,0.564,2.23,2.48,2.17,2.25,-0.057,2.2,1.67,-0.13,2.51,0.916
ACTAGATGGTCAGCTGAGGTCACACACAATTCGG,0.982,2.14,1.06,0.428,2.89,5.58,1.53,4.43,1.34,3.75,4.52,4.38,4.75,1.45,4.78,5.09,5.1,4.7,3.61
CCGACTGGGGCAAGGTTACCATCACGCACAGCCA,3.35,3.48,-0.952,-0.665,0.946,0.175,0.0478,0.822,-0.0498,1.5,1.61,1.08,1.33,-0.402,1.18,1.22,0.274,-0.00962,-0.0347
TGTCGGAGGACACGAAGGTCAGAGCTTTCCAGAG,-0.402,1.54,-0.86,-0.906,1.05,1.79,0.826,1.84,0.146,3.46,3.4,3.38,4.14,-0.488,1.8,2.92,0.651,2.42,0.981
TCTCGTTGGTCACGGAGGTCACACACGACGGGTA,1.58,3.31,0.735,1.33,2.82,4.37,0.995,4.41,1.01,4.02,4.68,4.95,4.91,0.929,4.39,3.73,2.29,5.96,2.98
AATCAAAGTTCAGGACGAGGTAACGTAAAGCACG,-0.649,0.571,0.569,0.969,1.98,2.9,1.19,2.55,1.39,4.19,3.22,4.66,4.55,2.68,2.92,3.92,1.58,3,2.06
